Counter-ions that a name gives are not always drawn. ± gives the standard deviation of the averaged measurements.
Legend:
[1] = system: Saccharomyces cerevisiae BY4741 SeMeCo community; test: mean cell size (pixel area) (pixels); higher = larger cells; details: 10 µM; 24 h; SM minimal medium
Summary of the method: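 In this assay, mean cell pixel area per well was obtained from automated confocal images of paraformaldehyde-fixed yeast analysed in Harmony. The cells were a Saccharomyces cerevisiae BY4741 community with four plasmids, each complementing one auxotrophy and carrying a fluorescent marker, grown for 24 h in SM medium with drug at a final 10 µM in 384-well plates. Values are averaged across 3 replicates. Same SeMeCo high-content imaging drug screen: Selleck FDA-approved drugs at 10 µM, 24 h in SM medium, 384-well plates, 3 replicates.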

[2] = system: Saccharomyces cerevisiae BY4741 SeMeCo community; test: z-score of prototroph abundance vs DMSO median; higher = larger share of this subpopulation than in DMSO controls; details: 10 µM; 24 h; SM minimal medium; subpopulation (auxotrophy): Prototroph
Summary of the method: (§1)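 Four plasmids, each restoring a single auxotrophy and encoding a distinct fluorescent protein, were carried by a Saccharomyces cerevisiae BY4741 community. After overnight growth to OD600 1.0 and dilution to 0.3, 70 µl per well was grown for 24 h in minimal SM medium on 384-well plates acoustically predosed with library drugs at 10 µM final. Following paraformaldehyde fixation, automated confocal microscopy was used, with single-auxotroph fluorescent strains defining thresholds and autofluorescence correction. Subpopulation abundance was then scored as a z-score against the vehicle-well median.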

[3] = system: Saccharomyces cerevisiae BY4741 SeMeCo community; test: z-score of subpopulation abundance vs DMSO median, subpopulation auxotrophic for L; higher = larger share of this subpopulation than in DMSO controls; details: 10 µM; 24 h; SM minimal medium; subpopulation (auxotrophy): L
Summary of the method: as §1

[4] = system: Saccharomyces cerevisiae BY4741 SeMeCo community; test: z-score of subpopulation abundance vs DMSO median, subpopulation auxotrophic for U; higher = larger share of this subpopulation than in DMSO controls; details: 10 µM; 24 h; SM minimal medium; subpopulation (auxotrophy): U
Summary of the method: as §1

[5] = system: Saccharomyces cerevisiae BY4741 SeMeCo community; test: z-score of subpopulation abundance vs DMSO median, subpopulation auxotrophic for H; higher = larger share of this subpopulation than in DMSO controls; details: 10 µM; 24 h; SM minimal medium; subpopulation (auxotrophy): H
Summary of the method: as §1

[6] = system: Saccharomyces cerevisiae BY4741 SeMeCo community; test: z-score of subpopulation abundance vs DMSO median, subpopulation auxotrophic for LM; higher = larger share of this subpopulation than in DMSO controls; details: 10 µM; 24 h; SM minimal medium; subpopulation (auxotrophy): LM
Summary of the method: as §1

[7] = system: Saccharomyces cerevisiae BY4741 SeMeCo community; test: z-score of subpopulation abundance vs DMSO median, subpopulation auxotrophic for HM; higher = larger share of this subpopulation than in DMSO controls; details: 10 µM; 24 h; SM minimal medium; subpopulation (auxotrophy): HM
Summary of the method: as §1

[8] = system: Saccharomyces cerevisiae BY4741 SeMeCo community; test: z-score of subpopulation abundance vs DMSO median, subpopulation auxotrophic for HU; higher = larger share of this subpopulation than in DMSO controls; details: 10 µM; 24 h; SM minimal medium; subpopulation (auxotrophy): HU
Summary of the method: as §1

[9] = system: Saccharomyces cerevisiae BY4741 SeMeCo community; test: z-score of subpopulation abundance vs DMSO median, subpopulation auxotrophic for UM; higher = larger share of this subpopulation than in DMSO controls; details: 10 µM; 24 h; SM minimal medium; subpopulation (auxotrophy): UM
Summary of the method: as §1

[10] = system: Saccharomyces cerevisiae BY4741 SeMeCo community; test: z-score of subpopulation abundance vs DMSO median, subpopulation auxotrophic for HL; higher = larger share of this subpopulation than in DMSO controls; details: 10 µM; 24 h; SM minimal medium; subpopulation (auxotrophy): HL
Summary of the method: as §1

[11] = system: Saccharomyces cerevisiae BY4741 SeMeCo community; test: z-score of subpopulation abundance vs DMSO median, subpopulation auxotrophic for HLM; higher = larger share of this subpopulation than in DMSO controls; details: 10 µM; 24 h; SM minimal medium; subpopulation (auxotrophy): HLM
Summary of the method: as §1

[12] = system: Saccharomyces cerevisiae BY4741 SeMeCo community; test: z-score of subpopulation abundance vs DMSO median, subpopulation auxotrophic for LUM; higher = larger share of this subpopulation than in DMSO controls; details: 10 µM; 24 h; SM minimal medium; subpopulation (auxotrophy): LUM
Summary of the method: as §1

[13] = system: Saccharomyces cerevisiae BY4741 SeMeCo community; test: z-score of subpopulation abundance vs DMSO median, subpopulation auxotrophic for HLUM; higher = larger share of this subpopulation than in DMSO controls; details: 10 µM; 24 h; SM minimal medium; subpopulation (auxotrophy): HLUM
Summary of the method: as §1

[14] = system: Saccharomyces cerevisiae BY4741 SeMeCo community; test: z-score of subpopulation abundance vs DMSO median, subpopulation auxotrophic for HUM; higher = larger share of this subpopulation than in DMSO controls; details: 10 µM; 24 h; SM minimal medium; subpopulation (auxotrophy): HUM
Summary of the method: as §1

[15] = system: Saccharomyces cerevisiae BY4741 SeMeCo community; test: z-score of subpopulation abundance vs DMSO median, subpopulation auxotrophic for LU; higher = larger share of this subpopulation than in DMSO controls; details: 10 µM; 24 h; SM minimal medium; subpopulation (auxotrophy): LU
Summary of the method: as §1

Nc1c(CC(=O)O)cccc1C(=O)c1ccccc1 [Amfenac Sodium Monohydrate]
mean cell size [1]: 12.78 ± 0.078 | z-score of prototroph abundance [2]: 0.49 | z-score of subpopulation abundance [3]: -0.33 | z-score of subpopulation abundance [4]: 0.11 | z-score of subpopulation abundance [5]: -0.38 | z-score of subpopulation abundance [6]: 0.25 | z-score of subpopulation abundance [7]: 1.16 | z-score of subpopulation abundance [8]: -0.95 | z-score of subpopulation abundance [9]: -0.16 | z-score of subpopulation abundance [10]: -0.27 | z-score of subpopulation abundance [11]: 2.36 | z-score of subpopulation abundance [12]: -0.56 | z-score of subpopulation abundance [13]: 0.57

COc1ccc([C@H]2CNC(=O)C2)cc1OC1CCCC1 [S- (+)-Rolipram]
mean cell size [1]: 12.43 ± 0.11

C=C1CC[C@@H]2[C@](C)(CO)[C@H](O)CC[C@@]2(C)[C@H]1C/C=C1\C=COC1=O [Dehydroandrographolide]
mean cell size [1]: 12.37 ± 0.086

COc1c(N2CCNC(C)C2)c(F)cc2c(=O)c(C(=O)O)cn(C3CC3)c12 (stereo unspecified) [Gatifloxacin]
mean cell size [1]: 12.4 ± 0.17 | z-score of prototroph abundance [2]: -0.15 | z-score of subpopulation abundance [4]: 0.81 | z-score of subpopulation abundance [5]: -0.44 | z-score of subpopulation abundance [6]: -0.79 | z-score of subpopulation abundance [8]: 0.38 | z-score of subpopulation abundance [9]: 0.32 | z-score of subpopulation abundance [10]: -0.93 | z-score of subpopulation abundance [11]: -0.34 | z-score of subpopulation abundance [14]: 0.51 | z-score of subpopulation abundance [12]: -0.33

CNS(=O)(=O)Cc1ccc2[nH]cc(CCN(C)C)c2c1 [Sumatriptan Succinate]
mean cell size [1]: 12.34 ± 0.1

O=S(=O)(O)CCCCOC[C@H]1O[C@@H]2O[C@H]3[C@H](O)[C@@H](O)[C@@H](O[C@H]4[C@H](O)[C@@H](O)[C@@H](O[C@H]5[C@H](O)[C@@H](O)[C@@H](O[C@H]6[C@H](O)[C@@H](O)[C@@H](O[C@H]7[C@H](O)[C@@H](O)[C@@H](O[C@H]8[C@H](O)[C@@H](O)[C@@H](O[C@H]1[C@H](O)[C@H]2O)O[C@@H]8CO)O[C@@H]7COCCCCS(=O)(=O)O)O[C@@H]6COCCCCS(=O)(=O)O)O[C@@H]5COCCCCS(=O)(=O)O)O[C@@H]4COCCCCS(=O)(=O)O)O[C@@H]3COCCCCS(=O)(=O)O
mean cell size [1]: 12.1 ± 0.26

NS(=O)(=O)c1cc(C(=O)O)c(NCc2ccco2)cc1Cl [Furosemide]
mean cell size [1]: 12.5 ± 0.21

COc1ccc2c3c1O[C@H]1C[C@@H](O)C=C[C@@]31CCN(C)C2 [Galanthamine HBr]
mean cell size [1]: 11.87 ± 0.11 | z-score of prototroph abundance [2]: -0.57 | z-score of subpopulation abundance [3]: -0.44 | z-score of subpopulation abundance [4]: 0.01 | z-score of subpopulation abundance [5]: 0.1 | z-score of subpopulation abundance [15]: 0.01 | z-score of subpopulation abundance [6]: -0.06 | z-score of subpopulation abundance [7]: 0.96 | z-score of subpopulation abundance [8]: -0.13 | z-score of subpopulation abundance [9]: 1.03 | z-score of subpopulation abundance [10]: -0.01 | z-score of subpopulation abundance [11]: -0.5 | z-score of subpopulation abundance [14]: 0.61 | z-score of subpopulation abundance [13]: -0.98

COc1cc(/C=C/C(=O)N2CCN(CC(=O)N3CCCC3)CC2)cc(OC)c1OC [Cinepazide maleate]
mean cell size [1]: 12.6 ± 0.14 | z-score of prototroph abundance [2]: -0.19 | z-score of subpopulation abundance [3]: -1.17 | z-score of subpopulation abundance [4]: 1.16 | z-score of subpopulation abundance [5]: -0.51 | z-score of subpopulation abundance [15]: 0.47 | z-score of subpopulation abundance [6]: -1.06 | z-score of subpopulation abundance [7]: -0.1 | z-score of subpopulation abundance [8]: 0.48 | z-score of subpopulation abundance [9]: 0.61 | z-score of subpopulation abundance [14]: -0.05 | z-score of subpopulation abundance [12]: -0.41 | z-score of subpopulation abundance [13]: -0.53

Reference: the supplement of paper PMC8975748
